Bioassay records (PubChem BioAssay)
This is a sample that favours compounds with a hit; in the whole collection about 4.6% have one here.
TRHR agonist: qHTS for Small Molecule Agonists and Allosteric Enhancers of Human TRH Receptor: Primary Screen for Agonists; Thyrotropin-releasing hormone receptor (Homo sapiens), P34981; TRHR cells, calcium flux fluo-8, FDSS agonist mode; activation, % at 2 µM; hit rate 0.18% among 360,000; AID 493084, 2011; further: 0% is about no effect
Target sequence (P34981 whole entry, looked up): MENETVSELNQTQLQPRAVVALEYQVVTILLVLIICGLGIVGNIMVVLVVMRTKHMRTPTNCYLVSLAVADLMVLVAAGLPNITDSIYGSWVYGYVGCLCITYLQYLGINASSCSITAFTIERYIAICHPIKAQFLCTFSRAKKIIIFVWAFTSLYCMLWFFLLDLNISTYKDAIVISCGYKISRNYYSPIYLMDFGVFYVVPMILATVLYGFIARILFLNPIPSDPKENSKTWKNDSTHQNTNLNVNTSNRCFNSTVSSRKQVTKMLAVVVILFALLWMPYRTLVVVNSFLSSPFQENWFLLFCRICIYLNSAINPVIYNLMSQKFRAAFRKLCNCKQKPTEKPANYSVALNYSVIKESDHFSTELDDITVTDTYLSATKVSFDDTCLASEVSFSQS
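Read-out: compound-evoked intracellular calcium rise in TRHR cells, fluo-8 dye, kinetic FDSS fluorescence at 1 s/cycle following a 10-cycle baseline. Cells cultured overnight before dye loading (30 min–1.5 h, RT).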
D1 ag: Allosteric Agonists of the Human D1 Dopamine Receptor: qHTS | D(1A) dopamine receptor (Homo sapiens), P21728 | activation, % at 2 µM | HEK293 T-REx D1 cells, calcium flux, agonist mode | hit rate 1% among 360,000; further: 0% is about no effect
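Tetracycline-induced HEK293 TREx D1 cells, force-coupled to calcium signalling, were dye-loaded with a no-wash calcium kit. Compound was pin-added after a 10 s baseline. Fluorescence was read kinetically at 1 cycle/s for 180 s, with calcium rises flagged as agonism.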
D1 antagonist: Antagonist of Human D 1 Dopamine Receptor: qHTS | D(1A) dopamine receptor (Homo sapiens), P21728 | HEK293 TREx D1 cells, calcium flux, dopamine EC80; stronger effect = lower value | activity change, negative = inhibition, % at 10 µM | hit rate 3.2% among 360,000 | AID 504652, 2011; in the data active means activity change below about -30%; further: on the % scale 0 is the no-effect control and ±100 the full control effect
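Using tetracycline-induced force-coupled D1 Hek293 cells and a calcium dye, signals were followed for 180 s after compound, then for 180 s after EC80 dopamine, to detect inhibitors.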
TRHR enhancer: qHTS for Small Molecule Agonists and Allosteric Enhancers of Human TRH Receptor: Primary Screen for Enhancers | Thyrotropin-releasing hormone receptor (Homo sapiens), P34981 | TRHR cells, fluo-8 calcium fluorescence, EC20 TRH enhancement | enhancement, % at 2 µM | hit rate 0.66% among 360,000 | AID 493056, 2011; in the data active means enhancement above about 30%; further: 0% is about no effect
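Enhancer read-out: after compound pinning and an initial kinetic agonist-mode read, an EC20 of TRH (10 nM final) was injected and fluo-8 calcium signal (Ex 480/Em 530) followed at 1 s/cycle for 100 cycles in TRHR-expressing cells.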
D1 PAM: Potentiators of Human D1 Dopamine Receptor: qHTS. HEK293 TREx D1 cells, calcium flux, dopamine EC20 potentiation. potentiation, % at 10 µM. hit rate 0.036% among 360,000. AID 504651, 2011; in the data active means potentiation above about 30%; further: 0% is about no effect
An asterisk follows results filed as active. Unless noted, no stated cut-off is given here; in the data, active means activation above about 30%; inactive means the rest.

SMILES	TRHR agonist	D1 ag	D1 antagonist	TRHR enhancer	D1 PAM
COc1cc(SC)ccc1C(=O)N1CCn2c3c(c4cc(C)ccc42)CCCC31 (configuration not stated)	5	-1	2	0	0
Cc1n[nH]c(C)c1CCN(C)C(=O)C1CCC(=O)N(CC2CCCCC2)C1 (configuration not stated)	1	1	-10	3	-18
Cc1c([C@H]2[C@@H](CC#N)C2(C)C)c2ccccc2n1C	-1	1	-12	-1	-7
Cc1ccc(N=CC2=C(O)CC(c3ccco3)CC2=O)cc1 (configuration not stated)	0	3	-38*	3	3
Cc1cc(Cl)ccc1C(=O)C1CCCN(C(=O)c2cscn2)C1 (configuration not stated)	-1	0	-2	-14	-1
Cc1ccc(C(=O)Nc2cc(Cl)ccc2-n2cncn2)o1	0	3	8	36*	-7
Cc1cc(C)c2c(n1)nn1c(C)c(CCC(=O)Nc3ccc(C)c(Cl)c3)c(C)nc21	-1	1	21	4	-2
Cc1c(C)n(CCc2ccccc2)c2ncnc(NCCCO)c12	-1	-1	-32*	6	-7
COc1cccc(NC(=O)c2oc3ccccc3c2NC(=O)c2ccc3c(c2)OCO3)c1	2	6	0	3	-4
COc1ccc(N2C(=O)CC(Nc3cccc([N+](=O)[O-])c3)C2=O)cc1 (configuration not stated)	0	6	-33*	-6	-2
CCc1ccc(NCc2cc3ccc(OC)cc3n(CC(=O)Nc3ccccc3OC)c2=O)cc1	-1	-1	4	-2	0
O=C(OCc1ccc(Br)cc1)c1cccnc1Cl	0	3	-12	6	1
COc1ccc(CCN2CCC(Nc3nc4ccccc4n3Cc3ccc(F)cc3)CC2)cc1	2	112*	-21	2	7
Cc1cc(C(=O)Nc2cccc(F)c2)c2c(C)nn(-c3cccc(Cl)c3C)c2n1	0	8	-39*	1	-8
CCC1=Nc2cc(C(=O)NCCN3CCOCC3)ccc2Sc2ccc(Br)cc21	1	11	-36*	-1	-14
Cc1sc(NC(=O)C2CCCCC2C(=O)O)c(C(N)=O)c1C (configuration not stated)	0	1	-37*	-1	-1
CCCOc1cc(N(CC)CC)ccc1/C=C(/C#N)c1nc2ccc(C)cc2[nH]1	32*	-2	6	9	19
NC(=O)c1ccccc1NC(=O)c1ccccc1Cl	-1	0	-7	-2	-5
COCCCNCCCCOc1ccc(OCc2ccccc2)cc1	2	35*	-18	1	-4
Cc1ccccc1NS(=O)(=O)c1ccc2[nH]cc(C(=O)NC3CCCCC3)c(=O)c2c1	0	3	-43*	-4	-8
CCOc1ccc2nc(N3CCCC(C(=O)NCCc4ccc(OCC)c(OCC)c4)C3)sc2c1 (configuration not stated)	0	0	-1	3	-5
CN(C)c1ccc(/C=C(\Cl)c2nc3ccccc3s2)cc1	-1	99*	-36*	1	-1
O=C(NC1CCN(C(=O)Nc2ccccc2Cl)CC1)c1ccco1	0	1	1	-5	0
COc1cc([C@@H]2C[C@H]3CN(c4ccccc4)C(=O)[C@]34CCCN24)cc(OC)c1OC	1	0	-41*	6	-1
N[C@@H](Cc1ccc(O)cc1)c1nnc([C@H](CCC(=O)O)NC(=O)C2CCNCC2)o1	0	-1	-41*	-11	-2
SMILES	TRHR agonist	D1 ag	D1 antagonist	TRHR enhancer	D1 PAM
S=C(Nc1ccccc1Cl)NC1CC2CCCC(C1)N2C1CC1 (configuration not stated)	1	4	-54*	-6	-4
COc1cccc(CN(Cc2cccnc2)S(=O)(=O)c2ccc(-n3cnnn3)c(C)c2)c1	-1	15	-32*	3	0
O=S(=O)(Cc1cc(-c2ccc(Cl)cc2)no1)c1ccccc1	-1	3	-19	-1	-3
COCCCn1c(N)c(-c2nc3ccccc3n2C)c2nc3ccccc3nc21	22	77*	-4	3	-2
COc1ccc(CCNC(=O)C(=O)NN=C2CCCCCCC2)cc1OC	-1	1	-74*	-3	-8
Cc1cc(C(=O)CSc2nnc(N)s2)c(C)n1Cc1cccs1	0	9	-39*	-5	-7
Cc1ccc(Cl)cc1NC(=O)c1nnn(Cc2ccccc2)c1N	2	20	27	31*	12
COc1cc(C)ccc1OCC(=O)NC1CCCCCC1	0	2	-30*	0	-2
CCc1ccc(NS(=O)(=O)c2ccc3[nH]cc(C(=O)N4CCCCCC4)c(=O)c3c2)cc1	0	-1	-11	-9	-2
COc1cc(C(=O)Nc2nc3c(s2)Cc2c(Br)ccc(OC)c2-3)cc(OC)c1OC	1	3	2	-4	-3
CC(=O)N1CCCc2cc(S(=O)(=O)N3CCCC(C(=O)Nc4cccc(Cl)c4C)C3)ccc21 (configuration not stated)	0	2	-44*	-15	-5
COC(=O)c1[nH]c2ccc(C)cc2c1NC(=O)c1ccccc1[N+](=O)[O-]	0	-1	-36*	-1	-2
COc1cccc(N/C(N)=N/c2nc(C(F)(F)F)cc(=O)[nH]2)c1	1	2	3	31*	-4
CCCn1cc(S(=O)(=O)c2ccc(CC)cc2)c(=O)c2cc(F)c(N3CCN(C)CC3)cc21	0	0	11	10	-2
CN1CCN(S(=O)(=O)c2cc([N+](=O)[O-])ccc2N/N=C/c2ccc(Cl)cc2)CC1	0	1	3	2	-5
N#CCc1cc2ccc3cccc4ccc(c1)c2c34	0	5	-1	-2	0
CC(C)c1ccc(NC(=O)COc2ccccc2)cc1	0	1	-6	4	-2
COCCNC(=O)C1CCN(C(=O)c2cc3sccc3n2Cc2ccc(F)cc2)CC1	2	8	-49*	0	-10
CCn1c(N2CCN(C(=S)NCCc3ccccc3)CC2)nc2ccccc21	2	1	-36*	-10	-9
CCOc1ccccc1N1CC(C(=O)Nc2ccc(S(=O)(=O)N3CCCCC3)cc2)CC1=O (configuration not stated)	0	-1	-2	-2	-8
